Assay results: PubChem BioAssay (EPA / NIEHS)
Several values for one entry are separate records, joined by “and”; a condition that tells them apart may be missing. Equal entries are not always repeated. Inconclusive results are not listed. Where a structure was tested more than once in an assay, its records may differ in their call. Activity calls are given as the source filed them. The calls were made as follows: active = hit-call score of the fitted dose curve at least 0.9, where 1 is the maximum; inconclusive = response in the unintended direction; inactive = score below 0.9.

Target: Luciferin 4-monooxygenase (Photinus pyralis) (UniProt P08659)
Assay: CCTE_Simmons_QuantiLum_inhib_2: CCTE's Firefly Luciferase Inhibition Assay, Simmons Lab (AID 2283767);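 as to AC50: potency for inhibitors that lower luciferase luminescence relative to DMSO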
Protocol: CCTE_Simmons_QuantiLum_inhib_2 is a biochemical, single-readout assay that uses purified luciferase enzyme in a cell-free assay.Measurements were taken 0.5 hour after chemical dosing in a 384-well plate.CCTE_Simmons_QuantiLum_inhib_2 is the assay component measured from the CCTE_Simmons_QuantiLum_inhib_2 assay. It is designed to make measurements of enzyme activity, a form of enzyme reporter, as detected with bioluminescence signals by Luciferase-coupled Quantilum levels technology. This is a secondary assay to CCTE_Simmons_AUR_TPO to evaluate nonspecific enzyme inhibition.Data from the assay component CCTE_Simmons_QuantiLum_inhib_2 was analyzed at the endpoint, CCTE_Simmons_QuantiLum_inhib_2, in the positive analysis fitting direction relative to DMSO as the negative control and baseline of activity. Using a type of enzyme reporter, measures of enzyme activity for loss-of-signal activity can be used to understand inhibition of firefly luciferase. This is an assay endpoint to indicate nonspecific protein inhibition for comparison to aeid 1508 for thyroperoxidase inhibition. To generalize the intended target to other relatable targets, this assay endpoint is annotated to the oxidoreductase intended target family, where the subfamily is monooxygenase.
Quanti-Lum recombinant luciferase (Promega; Madison, Wisconsin) was diluted to 76.9 ng/ml with 200mM potassium phosphate buffer supplemented with 1 mg/ml bovine serum albumin and 65ul (5ng recombinant luciferase) per well was dispensed into opaque, white 384-well plates (Greiner, BioExpress) using an automated liquid handler (BioTek MicroFlo) with a plastic 5 ul tubing cassette. Test compounds were administered using the HDRT as described earlier to achieve a 0.5% final DMSO concentration. Microplates were incubated at 37C in the dark for 30min to mimic the AUR-TPO assay conditions. Luciferase detection reagent (25 ul per well; 9.2 mM dithiothreitol, 75uM Coenzyme A, 147uM dATP, 150uM D-luciferin, 8.9 mM Tricine, 297uM (MgCO3)4.Mg(OH)2.5H20, 742uM MgSO4, 27.8uM EDTA, pH 7.8, final assay concentrations) was then added using a BMG Clariostar plate reader equipped with syringe injectors (BMG LabTech; GmbH). Plates were read using a kinetic luminescence protocol (top read) whereby each well was individually injected with luciferase detection reagent immediately prior to measurement. Three biological replicates of technical singles were run for every chemical concentration tested. A titrated range of LUCINH2 served as a positive control on each plate of the luciferase inhibition screening assay. Test chemicals were administered as a titrated series of 8 concentrations from 5 nM up to 87.5 uM [final] for 30 minutes prior to single endpoint detection. Dimethylsulfoxide [DMSO] was used as the vehicle control. Luciferase Inhibitor I [2-(5-(2-Methoxyphenyl)-1,2,4-oxadiazol-3-yl)pyridine] was used as the positive control and was administered as a titrated series of 8 concentrations from 1 nM up to 100 uM [final].

Chain of Luciferin 4-monooxygenase (Photinus pyralis) (P08659 whole entry, looked up): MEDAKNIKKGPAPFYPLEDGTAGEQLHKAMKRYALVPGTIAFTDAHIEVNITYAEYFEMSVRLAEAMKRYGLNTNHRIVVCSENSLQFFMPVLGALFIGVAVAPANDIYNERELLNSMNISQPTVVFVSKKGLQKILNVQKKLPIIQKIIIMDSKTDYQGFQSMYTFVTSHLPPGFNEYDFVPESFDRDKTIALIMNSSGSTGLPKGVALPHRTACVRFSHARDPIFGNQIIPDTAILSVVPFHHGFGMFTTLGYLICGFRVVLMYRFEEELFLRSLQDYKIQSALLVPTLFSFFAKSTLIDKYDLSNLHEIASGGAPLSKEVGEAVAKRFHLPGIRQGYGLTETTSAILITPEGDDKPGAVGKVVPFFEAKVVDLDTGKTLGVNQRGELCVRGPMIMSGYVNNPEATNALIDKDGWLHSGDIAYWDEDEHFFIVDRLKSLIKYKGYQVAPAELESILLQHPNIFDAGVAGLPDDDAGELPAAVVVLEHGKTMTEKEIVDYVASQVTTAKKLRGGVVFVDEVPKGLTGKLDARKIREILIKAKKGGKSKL

Row | SMILES | outcome | AC50
1 | CC12CC1(C)C(=O)N(c1cc(Cl)cc(Cl)c1)C2=O (stereo not drawn) | inactive | 
2 | OCc1ccco1 | inactive | 
3 | C[C@H]1CCCC(=O)CCC/C=C/c2cc(O)cc(O)c2C(=O)O1 | inactive | 
4 | CC(C)(c1ccc(OCC2CO2)cc1)c1ccc(OCC2CO2)cc1 (stereo not drawn) | inactive | 
5 | CCOC(=O)Nc1cccc(OC(=O)Nc2ccccc2)c1 |  | 29.1 µM (active)
6 | COP(=O)(OC)O/C(=C\Cl)c1cc(Cl)c(Cl)cc1Cl | inactive | 
7 | Oc1cccc2cccnc12 | inactive | 
8 | CCOP(=S)(OCC)Oc1nc(Cl)c(Cl)cc1Cl | inactive | 
9 | O=C(Nc1ccc2[nH]ccc2c1)c1cc2cc(F)ccc2n1Cc1cccc(F)c1 |  | 33.3 µM (active)
10 | Cc1ccc2ccccc2c1C | inactive | 
11 | Cc1ccccc1N | inactive | 
12 | CC(C)(C)c1cc(O)ccc1O | inactive | 79.7 µM (active) and 80.7 µM (active)
13 | CC(C)c1cccc(C(C)C)c1O | inactive | 
14 | CC1(C)CCC(Cc2ccc(Cl)cc2)C1(O)Cn1cncn1 (stereo not drawn) | inactive | 
15 | CC(C)(c1ccccc1)c1ccc(O)c(C(C)(C)c2ccccc2)c1 | inactive | 
16 | CCCCCCCCSC(=O)Oc1cc(Cl)nnc1-c1ccccc1 |  | 81.7 µM (active)
17 | CC1(C)Cc2cccc(O)c2O1 | inactive | 
18 | CC(C)(C)CC(C)(C)c1ccc(O)cc1 | inactive | 
19 | COP(=S)(OC)Oc1ccc(Sc2ccc(OP(=S)(OC)OC)cc2)cc1 |  | 53.8 µM (active)
20 | Cc1ccc(N)cc1Cl | inactive | 
21 | CCOP(=S)(OCC)SCSP(=S)(OCC)OCC | inactive | 
22 | CCCCCCCCc1ccc(O)cc1 | inactive | 
23 | O=C(O)C(F)(F)C(F)(F)C(F)(F)C(F)(F)C(F)(F)C(F)(F)F | inactive | 
24 | NNC(=S)NN | inactive | 
25 | CCC1(c2ccc(N)cc2)CCC(=O)NC1=O (stereo not drawn) | inactive | 
26 | Clc1ccc(COC(Cn2ccnc2)c2ccc(Cl)cc2Cl)cc1 (stereo not drawn) | inactive | 
27 | CCC(C)(C)c1ccc(O)c(C(C)(C)CC)c1 | inactive | 
